Assay results published in PubChem BioAssay AID593 (National Center for Advancing Translational Sciences (NCATS), 2007).
Out of some 59,000 compounds screened, about 540 (0.92%) were called active. Another 33% or so got no clear call; they are omitted. Cut-off read from the data, not from the text of the source: active = max fluorescein-equivalent concentration above about 10 nM; inconclusive = between about 1.1 nM and that limit; inactive = weaker than that. What follows is part of a selection rich in actives, with near analogues and random picks from the rest. Where a structure was tested more than once in an assay, its records may differ in their call.

experiment: qHTS Assay for Spectroscopic Profiling in Fluorescein Spectral Region; conditions: Compound autofluorescence, 480/540 nm; max fluorescein-equivalent concentration: active compounds read high; outcome: fluorescein-equivalent
How it was run: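 Compounds (23 nL) in 100 mM Tris pH 8.0, 15 min at room temperature, then fluorescence read at 480 nm excitation/540 nm emission. Signal converted to fluorescein-equivalent concentration from an on-plate fluorescein standard curve.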

Compound | max fluorescein-equivalent concentration | outcome
NCC(=O)[C@@H](O)[C@H](O)[C@H](O)CO | inactive | 
Cc1ccc2c(c1)C(O)(CC(=O)c1cccnc1)C(=O)N2 (stereo not drawn) | inactive | 
O=c1[nH]c(=O)c2nc3ccccc3nc2[nH]1 | 62 nM (active) | 
CS(=O)(=O)N(C(=O)NC(=O)NC1CCS(=O)(=O)C1)C1CCCCC1 (stereo not drawn) | inactive | 
O=C(NCc1ccco1)c1sc2cccc(F)c2c1Cl | inactive | 
Cc1ccc2nc(NCCCNC(=O)c3cnccn3)c(C#N)cc2c1 | inactive | 
CC(=O)/C(=N\N=C(N)N)c1ccccc1 | inactive | 
COc1cccc(-c2cc(NCCc3c[nH]c4ccc(OC)cc34)ncn2)c1 | inactive | 
COc1ccc(C(=O)N(Cc2ccc(N(C)C)cc2)C2CCS(=O)(=O)C2)cc1 (stereo not drawn) | inactive | 
O=C(c1cnccn1)N1CCC2(CCN(Cc3cc(C(F)(F)F)cc(C(F)(F)F)c3)CC2)CC1 | inactive | 
CN1C(=O)C[C@H](c2ccccc2)C1=O | inactive | 
Nc1nc2c(ncn2[C@H]2CC[C@@H](CO)O2)c(=O)n1C(=O)c1ccccc1 | inactive | 
COc1ccccc1NC(=O)CSc1nc2sc(C)c(C)c2c(=O)n1Cc1ccco1 | inactive | 
CS(=O)(=O)N1CCC2(CCN(c3ccncc3)CC2)CC1 | inactive | 
CCc1cccc(C)c1NC(=O)CSc1nnc(-c2ccco2)n1N | inactive | 
COc1ccc(-c2ccc(-c3noc(-c4ccncc4)n3)c(OC)n2)cc1 | inactive | 
CCN(CC)S(=O)(=O)c1ccc2nc(CSc3nnnn3-c3ccc(O)cc3)[nH]c2c1 | inactive | 
COc1ccccc1Cc1nc(-c2ccc(C)cc2)no1 | inactive | 
COc1ccc2[nH]c3cc4c(=O)c5cc(OC)ccc5[nH]c4cc3c(=O)c2c1 | inactive | 
CC(C)CC(=O)N=C1SC2CS(=O)(=O)CC2N1CCc1ccccc1 (stereo not drawn) | inactive | 
Nc1ccc2c3c(cccc13)C(=O)NC2=O | 2000 nM (active) | 

Compound | max fluorescein-equivalent concentration | outcome
O=c1c(-c2cccs2)nc2cnc(Oc3ccccc3)nc2n1-c1ccccc1 | inactive | 
Cc1csc(NC(=O)CN2CCCCCC2)n1 | inactive | 
CCOc1ccc2[nH]c(=O)c(CN(CCCO)C(C)=O)cc2c1 | inactive | 
CN(C)/C=C1/Nc2ccccc2C1=O | inactive | 
Cn1c(=O)c2[nH]c(NCC3CCCO3)nc2n(-c2ccccc2)c1=O (stereo not drawn) | inactive | 
CN(C)CCCn1c2ccccc2c2cnccc21 | inactive | 
O=C(c1ccco1)N1CCC2(CC1)CN(c1ncccn1)C2 | inactive | 
C=CCNC(=O)C12CC3CC(C1)CC(C(=O)NCC=C)(C3)C2 | inactive | 
CCOC(=O)c1cc2occc2n1CC(=O)NC1CCC(C)CC1 (stereo not drawn) | inactive | 
CCCCC(=O)Nc1ccc(C(=O)NCCCn2ccnc2)cc1 | inactive | 
COCCCn1c2nc3ccccc3nc2c2c(=O)n(Cc3ccc(Cl)cc3)c(C)nc21 | inactive | 
C[C@]1(O)CC[C@H]2[C@H]3CC=C4N5CCN=C5CC[C@@]4(C)[C@H]3CC[C@@]21C | inactive | 
O=C(O)CS(=O)c1ccc2c3c(cccc13)C(=O)c1ccccc1-2 (stereo not drawn) | 14 nM (active) | 
Cc1ccc(S(=O)(=O)C(C#N)c2nc3ccccc3nc2N2CCCC2)cc1C (stereo not drawn) | 14 nM (active) | 
COC(=O)N1CCC[C@@]2(CCN(C(=O)NC(C)C)C2)C1 | inactive | 
N#CC1=C(N)Oc2n[nH]c(CSc3ccccc3)c2C12C(=O)Nc1ccccc12 (stereo not drawn) | inactive | 
COc1ccc(-c2nc(SCC(=O)N3CCOCC3)n[nH]2)cc1 | inactive | 
C=C(C)Cn1c(SCC(=O)NCc2ccco2)nc2sc3c(c2c1=O)CCC3 | inactive | 
FC(F)(F)c1nnc2sc(-c3ccco3)nn12 | inactive | 
CC(C)CSC[C@@H]1O[C@H](n2cnc3c(N)nccc32)[C@H](O)[C@@H]1O | inactive | 
CCc1ccc(CCC(=O)Nc2ccc(S(N)(=O)=O)cc2)o1 | inactive | 

Compound | max fluorescein-equivalent concentration | outcome
CCCn1c(O)c(CN2CCCC(C)C2)c(C)c(C#N)c1=O (stereo not drawn) | 65 nM (active) | 
COCCn1c(=O)c(-c2cccc(F)c2)nc2cncnc21 | inactive | 
Cn1c(SCC(=O)c2cccs2)nnc1-c1ccco1 | inactive | 
COc1ccc2nc(N3CCCC(O)C3)c(C#N)cc2c1 (stereo not drawn) | 16 nM (active) | 
Cc1cc(C(F)(F)F)nn1CC(=O)N1CCCC1 | inactive | 
COC(=O)c1ccc2c(=O)n(CC3CCCO3)c(=S)[nH]c2c1 (stereo not drawn) | inactive | 
O=C(N1CCOCC1)N1CCOCC1 | inactive | 
CC(C)c1ccc(-c2nn[nH]n2)cc1 | inactive | 
Cc1cc(C)cc(NC(=O)C2CCN(c3nc(C)cc(C)n3)CC2)c1 | inactive | 
O=S(=O)(NCCOc1cccc2cccnc12)c1ccc(F)cc1 | inactive | 
COc1ccc2oc(=O)c(C(=O)N3CCCc4ccccc43)cc2c1 | inactive | 
Cc1cccn2c(=O)c3cc(C#N)c(=NC(=O)c4cccnc4)n(CC4CCCO4)c3nc12 (stereo not drawn) | 18 nM (active) | 
CC(C)NC(=O)N1CC[C@@]2(CCCN(C(=O)c3cccn3C)C2)C1 | inactive | 
CCOC(=O)CSc1nc2sc3c(c2c(=O)[nH]1)CC(C)(C)OC3 | inactive | 
COC(=O)c1ccc(NC(=O)CSc2nnc(-c3ccncc3)n2C)cc1 | inactive | 
CCCn1c(=O)c2[nH]c(C3CCCC3)nc2n(CCC)c1=O | 11 nM (active) | inactive
COc1ncnc2c1N=C1CC(C)(C)CC(N)=C1S2 | 47 nM (active) | 
COc1cccc(Cn2c(=O)c(C)nc3cnc(Oc4ccccc4)nc32)c1 | inactive | 
CCOC(=O)c1cc2sccc2n1Cc1ccc(C#N)cc1 | inactive | 
COCCn1c(=O)c(CCc2ccccc2)nc2cnc(N3CCNCC3)nc21 | inactive | 
N=c1c2c3c(sc2ncn1N)CCCCC3 | inactive | 

Compound | max fluorescein-equivalent concentration | outcome
CCOc1ccc(NS(=O)(=O)c2ccc(OCC(=O)NCCCOC)cc2)cc1 | inactive | 
CCCC(=O)Nc1cc(OCC)c(NC(=O)NC2CCCCC2)cc1OCC | inactive | 
COc1cccc(Nc2ncc3ncc(=O)n(C4CC4)c3n2)c1 | inactive | 
CC(Sc1nc2ccccc2c(=O)n1Cc1ccco1)C(=O)c1ccccc1 (stereo not drawn) | inactive | 
CCNc1ncc2nc(CCc3ccccc3)c(=O)n(-c3ccc(OC)cc3)c2n1 | inactive | 
COc1cccc(C(=O)c2cc3ccc(O)cc3oc2=O)c1 | inactive | 
O=S(=O)(O)c1ccc(O)c2ncccc12.O=S(=O)(O)c1ccc(O)c2ncccc12.[Zn] | inactive | 
CCCOc1ccccc1-c1nc(SCCC(=O)O)n[nH]1 | inactive | 
CCC1=C(C(=O)OC)C(c2cc(OC)ccc2OC)C(C#N)=C(N)O1 (stereo not drawn) | inactive | 
CC(=O)c1ccc(N2C(=NC(=O)C(C)C)SC3CS(=O)(=O)CC32)cc1 (stereo not drawn) | inactive | 
CC(=NC1CCN(Cc2ccccc2)CC1)c1c(O)[nH]c(=O)[nH]c1=O | inactive | 
CN1CCN(Cc2nc3c(c(=O)n(C)c(=O)n3C)n2Cc2cccc3ccccc23)CC1 | inactive | 
CC(C)CNC(=O)C1CCCN(S(=O)(=O)c2ccc(-n3cnnn3)cc2)C1 (stereo not drawn) | inactive | 
CCOC(=O)c1cc2n(c1C)-c1ccccc1C2=O | inactive | 
COc1cc(NS(=O)(=O)c2ccc(NC(C)=O)cc2)cc(OC)c1 | inactive | 
Cc1cc2c(=O)n(C)c(SCC(=O)c3cc4ccccc4o3)nc2s1 | 13 nM (active) | 
CC(=O)NS(=O)(=O)c1ccccc1 | inactive | 
CC(C)NC(=O)N1CC[C@@]2(CCCN(C(=O)c3ccco3)C2)C1 | inactive | 
Cc1ccc(C(=O)NCC(=O)O)cc1S(=O)(=O)N1CCCCC1 | inactive | 
